Assay outcomes deposited in PubChem by Center for Chemical Genomics, University of Michigan.
This excerpt belongs to a sample that is enriched for hits.
Dicer inh – blocks human Dicer maturation of pre-miR-21 | cat-ELCCA pre-miR-21 Dicer processing, chemiluminescence; stronger effect = higher value | 6% of 47,000 active | z-score at 25 µM | AID 1347074; in the data active = z-score above about 3, passing the limit was not always enough;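 also: plate controls were vehicle for no effect and no enzyme for full effect; higher signal means more uncleaved substrate so more Dicer inhibition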
Numbers without * were called inactive.

SMILES	Dicer inh
O=c1c(F)cn(C2CCCO2)c(=O)n1Cc1cccc2ccccc12 (stereo unspecified)	-0.96
CN(C(=O)c1cnn2c(C(F)F)cc(-c3ccccc3)nc12)C1CCCCC1	1.21
COc1ccc(OC)c(CN2CCN(Cc3ccncc3)CC2)c1	13.3
Oc1ccc(C2Oc3ccccc3C3CC(c4ccccc4O)=NN32)cc1 (stereo unspecified)	18.1*
CCOC(=O)CN1C(=O)C(O)(CC(=O)c2ccccc2)c2ccccc21 (stereo unspecified)	-0.51
CC(C)(C)c1ccc(-c2nc3cc(NC(=O)c4ccc([N+](=O)[O-])o4)ccc3o2)cc1	1.03
CC1Oc2ccc(C(=O)CCC(=O)O)cc2N(C)C1=O (stereo unspecified)	-1.06
N/C(=N\NC(=O)Nc1cccc(C(F)(F)F)c1)c1ccc(C(F)(F)F)cn1	-0.57
CC1(C)CC(=O)C=C(SCC(=O)Nc2cc(C(F)(F)F)cc(C(F)(F)F)c2)S1	2.37
C/C(Cc1nnn(-c2cc(C)on2)n1)=N\OS(=O)(=O)c1ccc(Cl)cc1	-1.01
CCOC(=O)c1noc(-c2cccc([N+](=O)[O-])c2)c1C#N	0.15
CC(=O)c1ccccc1N/C=C/c1nnnn1-c1ccccc1	-0.28
CCOc1ccc(C2C(C(=O)OCCSCC)=C(C)NC3=C2C(=O)CCC3)cc1 (stereo unspecified)	0.51
COc1ccc(-c2nc(=S)c3c(n2CCCN(C)C)CC(C)(C)OC3)cc1	3.13*
O=C1c2cccc3cccc(c23)C(=O)N1c1ccccc1	0.9
O=C1C2C3c4ccccc4C(CO)(c4ccccc43)C2C(=O)N1c1ccc(F)cc1 (stereo unspecified)	4.87*
COC(=O)c1sc(N2CCCC2)c(S(=O)(=O)C(C)C)c1N	-0.38
CCOC(=O)Cc1csc(NS(=O)(=O)c2cc(C)c(Cl)cc2C)n1	-0.98
COCCOC(=O)C1=C(C)NC2=C(C(=O)CC(c3ccc(Cl)cc3)C2)C1c1ccc(C)cc1 (stereo unspecified)	1.26
CCOC(=O)c1c(NC(=O)c2cccs2)sc2c1CCCC2	-1.06
COc1ccc(C2CC(=O)C3=C(C2)NC(C)=C(C(=O)OC2CCCC2)C3c2ccncc2)cc1 (stereo unspecified)	0.31
CSc1ncc(-c2n[nH]c(=S)n2C)n1C	-1.47
O=C(Nc1nnc(SCCN2C(=O)c3ccccc3S2(=O)=O)s1)c1ccccc1	3.49*
CCN(CC)CCn1c(-c2ccc(OC)cc2)nc(=S)c2c1CC(C)(C)OC2	0.56
COc1ccc(S(=O)(=O)N2CCN(Cc3cc(OC)ccc3OC)CC2)cc1	0.59
SMILES	Dicer inh
O=C1CC(c2ccccc2)Cc2nc(NCc3ccco3)ncc21 (stereo unspecified)	3.94*
CCOC(=O)c1c(N)sc2c1CCC2	-2.76
Cc1cc(C)c2cc(C(=O)N(C)c3ccc(F)cc3F)[nH]c2c1	-2.41
Cc1ncc(CSCC(=O)Nc2cc(C(F)(F)F)cc(C(F)(F)F)c2)c(CO)c1O	-0.58
Cc1nc(-c2ccc(F)cc2)c(CC(=O)O)s1	0.61
C/C(=N\O)c1ccc(C#Cc2ccccc2)s1	-1.2
CCCCCCNc1nc2c(c(=O)[nH]c(=O)n2C)n1C(C)C	0.69
Cc1c(-c2ccnn2C(=O)Nc2ccccc2)cnn1-c1ccccc1	1.41
Fc1cccc(NC(=S)NN=C2CCCCCC2)c1	4.2*
CSC(N)=NCc1ccco1	0
NC1=NC(c2ccccc2)n2c(nc3ccccc32)N1 (stereo unspecified)	2.18
c1ccc(Cn2c(NCc3cccs3)nc3ccccc32)cc1	3.01*
CCCN1C(=O)C2(/C(=C(/O)c3ccc(OC)cc3)C(=O)C(=O)N2CCCN(C)C)c2ccccc21 (stereo unspecified)	1.33
O=C1CC(c2ccc3c(c2)OCO3)c2c(-c3ccccc3)nn(-c3ccccc3)c2N1 (stereo unspecified)	0.02
CCOC(=O)c1c(NC(=S)NCc2ccccc2)sc2c1CCC(C)C2 (stereo unspecified)	-0.88
Cc1ccc(Cn2ccc(NC(=O)c3cc4n(n3)C(C(F)(F)F)CC(c3ccco3)N4)n2)cc1 (stereo unspecified)	0.9
CC1=C(C(=O)OC(C)C)C(c2ccc(C)cc2)n2c(nc3ccccc32)N1 (stereo unspecified)	0.03
COc1ccc(C2Nc3ccccc3-c3cc(C)nn32)c(OC)c1 (stereo unspecified)	0.44
COCCCNC(=S)N1CCN(c2ccc([N+](=O)[O-])cn2)CC1	-3.38
COc1ccc(C2N=C(N)Nc3nc4ccccc4n32)c(OC)c1 (stereo unspecified)	0.18
COc1ccc(Oc2coc3cc(OC(=O)c4ccco4)ccc3c2=O)cc1	0.95
CC1(C)Cc2c(c(N3CCOCC3)nc3sc4c(NCCCO)ncnc4c23)CO1	6.99
CCCCOC(=O)C1=C(C)NC2=C(C(=O)CCC2)C1c1cc(OC)c(OC)cc1Br (stereo unspecified)	2.17
Cc1ccc(N=C(C#N)C2=C(O)c3ccccc3C2=O)c(Cl)c1	-1.79
NC1=NC(c2ccncc2)n2c(nc3ccccc32)N1 (stereo unspecified)	0.89
SMILES	Dicer inh
COC(=O)C1=C(C)NC2=C(C(=O)c3ccccc32)C1c1ccc(O)c(Cl)c1 (stereo unspecified)	-0.07
COc1ccc(C2/C(=C(\O)c3ccccc3)C(=O)C(=O)N2CCN(C)C)cc1OC (stereo unspecified)	-1.14
Cc1ccc(NNC(=O)CCc2ccccc2)cc1C	3.5*
CC(C)C1/C(=N\O)CC(c2ccccc2)NC1c1ccccc1 (stereo unspecified)	0.4
CCOC(=O)[C@@H](N)CCSC	3
COc1ccc(C2N=C(N)Nc3nc4ccccc4n32)cc1 (stereo unspecified)	-0.05
O=C(CSc1cc(-c2ccccc2)nc2ncnn12)c1ccc(Br)cc1	-0.04
Cc1ccc(S(=O)(=O)c2ccc(Cl)cc2)cc1S(=O)(=O)NCc1ccco1	0.56
CC1=C(C(=O)OCc2ccccc2)C(c2cccc(O)c2)C2=C(CC(c3ccccc3)CC2=O)N1 (stereo unspecified)	3.01*
COc1ccc(CN2C(=O)c3oc4ccc(C)cc4c(=O)c3C2c2ccc(O)c(OC)c2)cc1 (stereo unspecified)	-0.31
Cn1c2c(c(=O)[nH]c1=O)C(c1ccc(Br)cc1)C1=C(N2)c2ccccc2C1=O (stereo unspecified)	1.25
NCc1ccc(S(N)(=O)=O)cc1	-0.5
CCCNS(=O)(=O)c1ccc(OC)c(-c2nnc3c4ccccc4c(C)nn23)c1	0.63
CCCCCOc1ccc(C2c3c(oc4ccccc4c3=O)C(=O)N2c2nnc(C)s2)cc1OC (stereo unspecified)	-0.24
Cc1cc(O)cc(C)c1NS(=O)(=O)c1ccccc1	3.54*
O=C1/C(=C/c2ccc(Cl)cc2)N=C(c2ccccc2)N1c1ccc(F)cc1	7.9*
CCOC(=O)C/C(=N/Nc1ccccc1)C(F)(F)F	-0.73
Nc1c2cnc(N3CCCC3)nc2nc(=O)n1-c1ccc(Cl)cc1	1.14
COc1ccc(OS(=O)(=O)CS(C)(=O)=O)cc1	-0.65
C=CCN1C(=O)C2(/C(=C(/O)c3ccc(Cl)cc3)C(=O)C(=O)N2CCCOC)c2ccccc21 (stereo unspecified)	3.38*
C=CCOc1ccc(C2c3c(oc4cc(C)c(C)cc4c3=O)C(=O)N2CCCN(C)C)cc1OCC (stereo unspecified)	-0.58
Cc1ccc(S(=O)(=O)C(CC(=O)c2ccc(F)cc2)c2ccco2)cc1 (stereo unspecified)	3.19*
Cc1ccc(N2CC(=O)N(/N=C/c3cn(-c4ccccc4)nc3-c3ccc(Cl)cc3)CC2=O)cc1	-0.93
COc1ccccc1Nc1cc(=O)[nH]c(=O)[nH]1	3.58*
Cn1c(=O)c2c(nc(Oc3ccc(F)cc3Cl)n2C)n(C)c1=O	2.88
SMILES	Dicer inh
Nc1nc(Cc2cc3ccccc3[nH]2)nc(NC2CCCCC2)n1	4.05*
O=C(CCCN1C(=O)S/C(=C/c2ccccc2)C1=S)Nc1ccccc1C(=O)O	1.15
OC(CNC1CCN(Cc2ccccc2)CC1)C(F)(F)F (stereo unspecified)	1.34
COc1ccc(OC2C(=O)N(CCc3ccc(Cl)cc3)C2c2ccc3c(c2)OCO3)cc1 (stereo unspecified)	4.9*
CN(NC1OC(=O)c2ccccc21)c1ncc(Cl)cc1C(F)(F)F (stereo unspecified)	0.04
Nc1nc(-c2ccc(Cl)cc2)cs1	-4.15
Cc1ccc(-c2nnn(CC(=O)NNC(=O)c3ccco3)n2)cc1	-0.26
Cc1ccc(/C=C/c2nc(-c3ccccc3O)n[nH]2)o1	2.93
